GRK2 aptamer HTS: compounds blocking aptamer binding on GRK2 – biochemical, human GRK2, bead flow cytometry, HTS, primary screen. inhibition of aptamer binding, % at 10 µM. FAM-aptamer displacement from GRK2. AID 488847, 2010. 330,000 compounds, 0.59% hits. Beta-adrenergic receptor kinase 1 (Homo sapiens), P25098;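 active = inhibition of aptamer binding above 40%, roughly 3 SD of noise, on plates passing a quality check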;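 also: median bead fluorescence of bound FAM aptamer so fluorescent compounds give negative values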
Target sequence (P25098 whole entry, looked up): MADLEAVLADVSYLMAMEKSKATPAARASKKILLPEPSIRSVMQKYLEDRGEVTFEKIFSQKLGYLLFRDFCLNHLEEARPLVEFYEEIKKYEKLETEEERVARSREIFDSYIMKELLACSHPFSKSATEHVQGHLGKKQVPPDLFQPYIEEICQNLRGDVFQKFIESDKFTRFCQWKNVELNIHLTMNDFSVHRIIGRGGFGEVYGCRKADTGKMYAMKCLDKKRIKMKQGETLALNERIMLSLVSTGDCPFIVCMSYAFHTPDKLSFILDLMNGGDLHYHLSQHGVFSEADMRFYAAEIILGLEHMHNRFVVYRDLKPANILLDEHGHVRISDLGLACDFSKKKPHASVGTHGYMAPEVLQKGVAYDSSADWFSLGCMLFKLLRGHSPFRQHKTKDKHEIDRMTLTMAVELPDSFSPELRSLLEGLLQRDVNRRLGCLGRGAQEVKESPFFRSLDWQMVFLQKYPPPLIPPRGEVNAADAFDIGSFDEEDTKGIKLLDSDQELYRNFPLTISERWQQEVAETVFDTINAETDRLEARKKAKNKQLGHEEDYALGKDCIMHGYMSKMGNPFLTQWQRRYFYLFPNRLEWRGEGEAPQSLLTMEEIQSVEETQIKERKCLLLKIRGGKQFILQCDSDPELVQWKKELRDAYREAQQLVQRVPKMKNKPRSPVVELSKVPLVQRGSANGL
Neddylation inh: inhibitors of cullin neddylation, primary screen, biochemical, TR-FRET, uHTS, NAE and Ubc12; AID 651699, 2012; inhibition, % at 25 µM; NEDD8-conjugating enzyme Ubc12 (Homo sapiens) + NEDD8-activating enzyme E1 regulatory …; 360,000 compounds, 0.58% hits; in the data active = inhibition above about 36%
H9c2 protect: cardioprotection against H2O2-induced cell death, primary screen, uHTS, H9c2 cells, ATPLite luminescence; H9c2 cardiomyocytes, H2O2 injury protection, 2 h; 360,000 compounds, 0.63% hits; protection from H2O2 cell death, % at 20 µM;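 active = compounds giving at least 50% protection of heart cells from peroxide-induced death in the single-dose screen, raw or plate-pattern-corrected value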;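 also: 0% = DMSO wells with peroxide and 100% = DMSO wells without peroxide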
HDAC3 inhib: HDAC3 deacetylase inhibitors, primary screen, biochemical, fluorescence, cell-free homogeneous. recombinant HDAC3, fluorogenic peptide/trypsin coupled. inhibition, % at 8.3 µM. 320,000 compounds, 0.15% hits; in the data active = inhibition above about 26%, passing the limit was not always enough
Active calls of the source: *; . = no result given. An excerpt weighted towards active compounds, which were near 1.8% of everything screened.

SMILES | GRK2 aptamer HTS | Neddylation inh | H9c2 protect | HDAC3 inhib
Cc1ccc(NC(=O)/C(=C/c2cccs2)NC(=O)c2ccco2)c(C)c1 | 1 | -14 | 3 | 6
COc1cccc(/C=C/C(=O)OCC(=O)NCc2ccco2)c1OC | 8 | 14 | -1 | -10
COc1cc(C2C(C#N)=C(C)NC3=C2C(=O)c2ccccc23)cc(OC)c1OC (stereo not drawn) | 0 | -5 | 128* | 7
Cc1ccnc(NC(=O)CCC(=O)N(CC(=O)NCc2ccccc2)Cc2cccs2)c1 | 0 | 4 | 4 | 2
COc1cc(/C=N/n2nnnc2Nc2ccccc2)cc(OC)c1OC | 0 | -5 | 85* | 6
C[C@H]1CN([C@@H](C)CO)C(=O)c2cccc(NC(=O)Nc3ccc(C(F)(F)F)cc3)c2O[C@@H]1CN(C)C(=O)Nc1ccc(F)cc1 | 2 | -25 | 36 | 35*
COCCn1cnc2c(c1=O)c1nc3ccccc3nc1n2/N=C/c1cccc(OC)c1 | 2 | 13 | 52* | 2
O=C(OCCOCCN=C1NS(=O)(=O)c2ccccc21)c1ccccc1Br | 0 | 14 | -1 | -4
O=C(CCl)NC(Cc1ccccc1)C(=O)OCC(=O)c1ccc(-c2ccccc2)cc1 (stereo not drawn) | . | -11 | -11 | .
CCC(C)(C)NS(=O)(=O)c1cc(CN2C(=O)c3cccnc3C2=O)ccc1OC | 1 | -15 | 8 | -3
COc1cc(/C=C(\C#N)C(=O)NCCc2ccccc2)cc(OC)c1O | 4 | -40 | 10 | 4
N#C/C(=C\c1ccc(O)c(O)c1)C(=O)NCCc1ccccc1 | 4 | -8 | 77* | 4
O=C1NC[C@H](c2ccccc2)OC(=O)[C@H](Cc2ccc(F)cc2)C/C=C\C[C@H]1CC(=O)N(CCO)Cc1ccccc1 | 1 | -24 | 94* | 12
O=C(NCc1ccco1)Nc1ccc2nsnc2c1 | 4 | 50* | 0 | -10
O=c1cc(CN2CCN(S(=O)(=O)c3cccc(Cl)c3)CC2)c2ccc(O)cc2o1 | 0 | . | 54* | 0
CSc1ccccc1NC(=O)COC(=O)/C=C/c1ccco1 | 41* | -4 | 1 | 0
CC(C)C[C@H](NC(=O)c1nc[nH]c1C(=O)NC1CCN(C(=O)OC(C)(C)C)CC1)C(=O)OCc1ccccc1 | 0 | -11 | -21 | 44*
CC[C@]12c3[nH]c4cc(CCC(=O)N(C)C)ccc4c3CCN1C(=O)[C@@H](CC(=O)NCc1ccco1)C[C@@H]2C(=O)N1CCN(C(=O)C2CC2)CC1 | 45* | 4 | -6 | .
CC1(C(=O)Nc2ccccc2Br)CCN1C(=O)Cc1ccc(Cl)cc1Cl (stereo not drawn) | . | 1 | 0 | .
O=C(O)c1cc2nccc(-c3ccco3)n2n1 | 6 | . | 4 | .
COc1ccc2cc(CN(CC3CCCO3)C(=S)Nc3ccccc3)c(=O)[nH]c2c1 (stereo not drawn) | 0 | -26 | 17 | 4
O=C(Oc1ccc(-c2nnco2)cc1)c1ccco1 | 0 | -8 | 10 | 63*
CC(=O)Nc1nc(CCN2C(=O)c3ccccc3C2=O)cs1 | 0 | -7 | 3 | 0
CCN(CC(=O)NC(C)(C)C)C(=O)CN1c2cccc3cccc(c23)S1(=O)=O | 0 | 51* | 3 | -2
Cc1ccc(C)n1-c1ccc(C(=O)O)cc1 | 82* | . | . | -2
SMILES | GRK2 aptamer HTS | Neddylation inh | H9c2 protect | HDAC3 inhib
CN1C2=CC=CC=CC2=[N+](C)C12C=CC(=[N+]([O-])[O-])C=C2[N+](=O)[O-] (stereo not drawn) | 3 | -32 | -1 | 1
Cc1ccc(S(=O)(=O)N2[C@@H](c3ccc(F)cc3)C(C(=O)O)=C[C@H]2CC2CCCC2)cc1 | 1 | 1 | 5 | 1
O=C(COc1ccccc1)NCC(=O)N/N=C/c1ccc(Br)cc1 | 7 | -7 | -4 | -1
CCN(CC)S(=O)(=O)c1ccc(N2CCOCC2)c(NC(=O)COc2ccccc2C#N)c1 | 3 | 4 | -3 | -1
O=C(Nc1ccccc1C(=O)NCc1ccco1)c1ccco1 | 1 | 4 | 7 | 1
CCOc1ccc(CCNC(=O)COC(=O)c2cccc(S(=O)(=O)N(C)C)c2)cc1OCC | . | 6 | 3 | .
O=C(COC(=O)/C=C/c1ccco1)Nc1ncc(C(F)(F)F)cc1Cl | 52* | -10 | 0 | 2
CN(C)C(=O)c1ccc(Cl)cc1[N+](=O)[O-] | 0 | -10 | -2 | -5
COc1ccc(C(c2c(NC(=O)c3ccco3)sc(C)c2C)N2CCOCC2)cc1 (stereo not drawn) | . | 45* | -16 | .
O=C(NN=Cc1ccc(N2CCOCC2)s1)c1ccc([N+](=O)[O-])cc1 | 4 | -86 | 63* | 2
Cc1cccc(CN(Nc2ccccc2)c2ccccc2)n1 | . | 1 | -8 | .
COc1cccc(-c2nc3c(c(SCC(=O)N4CCOCC4)n2)Cc2c(CO)cnc(C)c2O3)c1 | 3 | -24 | 72* | 1
O=C(O)c1cccc(S(=O)(=O)N2CCN(c3ccccn3)CC2)c1 | 0 | -8 | 4 | 1
Cc1c(NC(=O)Nc2ccc(Cl)c(Cl)c2)sc(=S)n1C | 2 | 4 | -28 | 13
N#Cc1c(-c2cccc(Br)c2)cc(-c2ccco2)[nH]c1=O | 0 | . | -6 | -22
Cc1ccc(S(=O)(=O)N2CCN(C(=O)COC(=O)/C=C/c3ccc(Cl)cc3)CC2)c(C)c1 | . | -22 | -9 | .
CCC1(C)Cc2c(sc3nc(NN)n(C)c(=O)c23)CO1 (stereo not drawn) | 4 | 7 | 51* | 1
CCN1CCN(c2ccc(N3CCN(C(=O)c4ccc(Br)o4)CC3)nn2)CC1 | 0 | 48* | 9 | -8
Cc1cccc2nc(C(=O)Nc3cccc(C(=O)NC4CC4)c3)cn12 | 4 | -5 | -7 | -2
C=CCOc1ccc(C[C@H](N)C(=O)NC[C@H]2O[C@@H](n3cnc4c(N)ncnc43)[C@H](O)[C@@H]2O)cc1 | 43* | -3 | 2 | .
CCn1c(=O)c(C(=O)Nc2nc3ccccc3[nH]2)c(O)c2ccccc21 | 81* | 34 | -3 | -9
Cc1cc(C)n(CCC(=O)N/N=C/c2ccccc2O)n1 | 2 | . | 54* | -8
CCCOc1ccc(C(=O)CCC(=O)OCC(=O)Nc2ccc(OCC)cc2)cc1 | 85* | . | . | .
Cc1ccc(C(=O)NCCCNC(=O)COc2ccc(Cl)cc2)cn1 | 0 | 0 | 3 | 7
COc1ccccc1C(=O)NC(CCSC)C(=O)NCc1ccncc1 (stereo not drawn) | 5 | 12 | 3 | 0
SMILES | GRK2 aptamer HTS | Neddylation inh | H9c2 protect | HDAC3 inhib
CCCCCCn1cc(C(=O)O)c(=O)c2cc(F)c(N3CCN(C)CC3)cc21 | 1 | 45* | 3 | -11
C1CCC(Nc2nc3nonc3nc2N2CCSCC2)C1 | 0 | 0 | 5 | 7
c1cc2[nH]snc2c2nc(C3CC3)nc12 | 4 | -9 | 86* | 11
COc1cc(C=NO)nc(-c2ccccn2)c1 | . | 6 | 56* | .
Cc1ccnc(NC(c2ccsc2)c2ccc3ccc(C)nc3c2O)c1 (stereo not drawn) | 0 | 34 | 54* | 11
COc1ccc(S(=O)(=O)N2CCOCC2)cc1NC(=O)C1COc2ccccc2O1 (stereo not drawn) | 0 | 14 | 12 | -6
